# CASP6 VEID inh: caspase-6 (human) enzyme inhibition; P55212; 350,000 compounds, 0.53% hits; purified caspase-6, Z-VEID-R110 cleavage fluorescence; inhibition, % at 12.5 µM;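 active = mean inhibition across replicates at least about 35%, with every replicate also reaching that limit, limit read from the data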;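 note: 0% = median of neutral control wells and 100% = no fluorescence left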
# F508del corr: CFTR F508del correction in bronchial cells. activity (quench increase), % at 7.58 µM. CFBE cells, YFP halide quenching; stimulated with forskolin plus potentiator P3; % fluorescence drop versus neutral controls. 350,000 compounds, 0.36% hits;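 active = mean added fluorescence quench of at least 8% versus neutral control, with both replicates also reaching 8%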;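 note: cells transiently co-express mutant CFTR-F508del with the halide-sensitive YFP; corrector assay measuring rescue of mutant channel to the surface after 24 h compound exposure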
# NSD2 HMT inh: NSD2 (human) methyltransferase inhibition. O96028. NSD2 peptide methylation, AlphaScreen, 120 min. inhibition, % at 12.5 µM. 310,000 compounds, 0.54% hits; in the data active = inhibition above about 50%
# Target sequence (O96028 whole entry, looked up): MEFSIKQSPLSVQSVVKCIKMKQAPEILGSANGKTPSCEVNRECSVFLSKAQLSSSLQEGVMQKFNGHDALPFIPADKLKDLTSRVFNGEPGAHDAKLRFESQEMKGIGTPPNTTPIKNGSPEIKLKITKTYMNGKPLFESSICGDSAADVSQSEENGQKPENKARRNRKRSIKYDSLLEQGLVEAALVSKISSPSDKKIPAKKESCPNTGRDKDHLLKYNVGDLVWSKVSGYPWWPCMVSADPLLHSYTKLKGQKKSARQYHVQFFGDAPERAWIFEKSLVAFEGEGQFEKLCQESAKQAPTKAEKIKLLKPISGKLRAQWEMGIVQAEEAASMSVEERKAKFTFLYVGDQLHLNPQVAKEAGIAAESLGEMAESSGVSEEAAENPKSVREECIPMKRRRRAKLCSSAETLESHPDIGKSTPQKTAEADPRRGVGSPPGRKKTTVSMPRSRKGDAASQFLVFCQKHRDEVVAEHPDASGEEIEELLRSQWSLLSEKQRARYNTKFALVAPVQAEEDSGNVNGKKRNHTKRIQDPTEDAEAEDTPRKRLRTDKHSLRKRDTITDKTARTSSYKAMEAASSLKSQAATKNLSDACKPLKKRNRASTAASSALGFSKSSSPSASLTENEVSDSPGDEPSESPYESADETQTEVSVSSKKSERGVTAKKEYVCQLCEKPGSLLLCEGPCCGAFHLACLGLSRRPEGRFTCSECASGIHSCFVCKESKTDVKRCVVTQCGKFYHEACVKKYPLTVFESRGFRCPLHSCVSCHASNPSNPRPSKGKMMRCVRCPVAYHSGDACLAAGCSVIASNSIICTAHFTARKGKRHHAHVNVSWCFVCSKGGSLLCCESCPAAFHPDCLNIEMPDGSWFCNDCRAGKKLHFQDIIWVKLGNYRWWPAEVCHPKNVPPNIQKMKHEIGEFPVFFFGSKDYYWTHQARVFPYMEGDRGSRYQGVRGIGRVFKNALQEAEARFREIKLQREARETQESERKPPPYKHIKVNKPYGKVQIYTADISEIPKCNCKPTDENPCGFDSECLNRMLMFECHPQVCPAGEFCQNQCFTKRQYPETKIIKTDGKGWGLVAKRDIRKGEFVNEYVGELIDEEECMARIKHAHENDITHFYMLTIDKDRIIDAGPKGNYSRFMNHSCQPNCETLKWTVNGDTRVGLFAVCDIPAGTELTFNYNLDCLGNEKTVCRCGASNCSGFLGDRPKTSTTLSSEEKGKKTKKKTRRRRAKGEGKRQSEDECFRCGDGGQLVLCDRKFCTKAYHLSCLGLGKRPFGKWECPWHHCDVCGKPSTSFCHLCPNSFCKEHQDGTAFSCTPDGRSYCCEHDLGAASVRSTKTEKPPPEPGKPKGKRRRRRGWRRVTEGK
# ALR inh: blocks human ALR sulfhydryl oxidase activity; P55789; purified ALR, DTT oxidation, H2O2 HRP-luminol luminescence; inhibition, % (concentration not given with the values); 290,000 compounds, 3.8% hits; AID 485317;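 active = mean replicate inhibition above about 79%, with every replicate also reaching it, limit read from the data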
# PglD inh: PglD (C. jejuni) enzyme inhibition; inhibition, % at 12.5 µM; AID 602405; 360,000 compounds, 0.098% hits; purified PglD enzyme, DTNB colorimetric CoA detection; in the data active = inhibition above about 16%, passing the limit was not always enough
# Env fusion inh: blocks HIV Env-driven cell-cell fusion; HeLa-JRFL Env/CEM21 cell fusion, luciferase; inhibition, % at 12.3 µM; 360,000 compounds, 1.1% hits;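 active = mean replicate inhibition score of at least 50 and every replicate individually at or above 50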;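 note: 0% = plate neutral controls and 100% = maraviroc near 300 nM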
# Starred values were filed as active, the others as inactive; / = not tested or not shown; [ ] = dose if it differs, or a comment. The list is not random: actives were taken first. Their share in the collection is about 4.1%.
SMILES,CASP6 VEID inh,F508del corr,NSD2 HMT inh,ALR inh,PglD inh,Env fusion inh
COc1cc(N=Nc2c(C)n(C)n(-c3ccccc3)c2=O)ccc1N,-1,2,-1,98*,1,-12
CCN(CC)c1ccc(NC(=O)c2cccc(C)c2OC)c(C)c1,/,/,8,99*,-4,-73
Cc1cccc(NC(=S)N/N=C/c2cccc(O)c2)c1C,1,11*,0,/,-2,-51
CCCC(NC(=O)c1c(C)noc1C)C12CC3CC(CC(C3)C1)C2 (stereo not given),2,0,-1,3,-1,60*
Cc1ccc(/C=c2\sc3nc(-c4cccs4)nn3c2=O)o1,/,/,26,99*,/,-91
O=C(N[C@@H]1C=C[C@H](CC(=O)N2CCc3ccccc3C2)O[C@H]1CO)C1CCOCC1,3,2,/,/,/,/
CCn1c(C)c(C(C)=O)c(NCc2ccccc2)nc1=S,2,-1,/,98*,-2,/
CC(=O)C(Sc1nccc(-c2cccs2)n1)C(C)=O,1,-1,-3,98*,2,-7
CC1(C)COC(c2cc([N+](=O)[O-])ccc2Cl)=N1,/,/,0,/,1,/
Cc1cccc2sc(NNC(=O)C3=COCCO3)nc12,-1,-1,3,26,/,10
CCOC(=O)c1sc(N)c(C#N)c1CSc1nc2ccc(C)cc2[nH]1,/,/,1,91*,/,/
C[C@H]1CN([C@@H](C)CO)S(=O)(=O)c2ccc(/C=C/c3ccccc3)cc2O[C@H]1CN(C)C(=O)CN1CCOCC1,/,4,/,/,/,1[16.7 µM]
CCCC(C)NC(=O)Cc1ccc(Br)cc1 (stereo not given),1,/,-2,95*,/,20
CCN1[C@@H]2c3ccc(/C=C/c4ccccc4)c(=O)n3C[C@H]1[C@H](CO)[C@H]2C(=O)N1CCOCC1,-5,0,/,/,-1,/
N=C1S/C(=C\c2ccco2)C(=O)N1c1nccs1,37*,-4,8,/,3,-20
CS(=O)(=O)N1CCN=C1SCc1ccccc1,-1,3,-2,-3,2,-5
CCOC(=O)C(=NC1CCS(=O)(=O)C1)NNc1ccccc1Cl (stereo not given),-1,2,3,99*,1,-4
C[C@H]1CN([C@@H](C)CO)C(=O)c2cccc(NC(=O)c3cnccn3)c2O[C@@H]1CN(C)S(=O)(=O)c1ccc(Cl)cc1,/,-2,/,/,/,15[16.7 µM]
CCC(=O)Nc1ccc2c(c1)OC[C@H](C)N(C(=O)CC)C[C@@H](C)[C@H](OC)CN(C)C2=O,/,-2,/,/,/,/
Cc1ccc(S(=O)(=O)N2CCOCC2)cc1NC(=O)CSc1n[nH]c(N)n1,/,18*,0,-3,/,-7
Cn1cccc1C(=O)OCC(=O)N1CCN(c2ccccc2)CC1,-3,2,2,98*,-3,-7
Oc1ccc(Br)cc1-c1ccn[nH]1,4,/,-2,15,6,-1
O=C(COC(=O)C1CCCCC1)Nc1ccc(N2CCCCC2)cc1,/,/,16,88*,1,/
CCOc1cc(/C=C(\CC(=O)O)c2nc3ccccc3s2)ccc1OCC(=O)Nc1cccc(C(F)(F)F)c1,1,-2,3,/,/,4
COc1ccc(S(=O)(=O)N[C@@H]2CC[C@@H](CC(=O)NCCc3ccncc3)O[C@H]2CO)cc1,-3,1,/,/,0,-16[16.7 µM]
SMILES,CASP6 VEID inh,F508del corr,NSD2 HMT inh,ALR inh,PglD inh,Env fusion inh
C[C@@H]1CCCCO[C@H](CN(C)Cc2ccccc2)[C@@H](C)CN([C@H](C)CO)C(=O)c2cc(NC(=O)Nc3ccc(F)cc3)ccc2O1,-2,-2,/,/,-1,-1[16.7 µM]
COc1ccccc1C(=O)NCCC(=O)N(C)CC(=O)Nc1ccc(N2CCOCC2)cc1,1,4,-2,99*,0,-7
Cn1cnc(S(=O)(=O)N2C[C@@H](O)COC[C@@H]3O[C@H](CC(=O)NCc4cc(F)cc(F)c4)CC[C@H]32)c1,0,-1,/,/,2,/
C[C@H](CO)N1C[C@H](C)[C@@H](CN(C)Cc2ccc(-c3ccccc3)cc2)Oc2ccc(NS(=O)(=O)c3ccc(Cl)cc3)cc2CC1=O,/,3,/,/,/,22[16.7 µM]
CCC(=O)N1C[C@H](C)[C@H](OC)CN(C)C(=O)c2cc(NC(=O)c3cc(C)on3)ccc2OC[C@@H]1C,/,-2,/,/,/,/
O=C(CSc1ccccc1C(=O)N1CCN(c2ccccc2)CC1)N1CCCC1,-1,2,-2,98*,4,0
COCC(=O)Nc1ccc2c(c1)C(=O)N(C)C[C@@H](OC)[C@H](C)CN(C(=O)CN1CCOCC1)[C@H](C)CO2,/,0,/,/,/,/
CO[C@@H]1CN(C)C(=O)c2ccc(NC(=O)c3cc(C)on3)cc2OC[C@@H](C)N(C(C)=O)C[C@@H]1C,1,1,/,/,1,-8[16.7 µM]
COc1ccc(C(C(=O)NC2CCCCC2)N(C(=O)CCl)c2ccc(OC)cc2)cc1 (stereo not given),/,/,0,-6,-3,/
CCCc1[nH]nc2c1C(Cc1ccccc1)C(C#N)=C(N)O2 (stereo not given),/,/,-1,/,2,64*
CCN(CC)c1cc(Cl)c2nonc2c1N,5,-1,8,20,0,6
CN(CCOc1ccc(Cl)cc1)C(=O)c1cccc(S(=O)(=O)N2CCN(c3ccccc3)CC2)c1,-1,8.6*,1,/,4,/
CO[C@H]1CN(C)C(=O)c2ccc(NS(=O)(=O)c3ccccc3)cc2OC[C@@H](C)NC[C@H]1C,/,0,/,/,3,/
O=C1NC(=O)/C(=C\c2ccc(O)cc2O)S1,87*,-4,102*,99*,/,8
COc1ccccc1N1CCN(S(=O)(=O)c2c(C)[nH]c(=O)[nH]c2=O)CC1,-4,/,-6,97*,/,-8
CCNC(=S)/C(=C(/[O-])c1ccc([N+](=O)[O-])cc1)[n+]1ccccc1,-1,1,0,99*,/,5
COCC(=O)N1[C@@H](CO)[C@H](c2ccccc2)C12CN(C(=O)NC1CCCC1)C2,2,-1,/,/,/,/
Cc1ccc(S(=O)(=O)NC(=O)c2cc(C)n(-c3ccc(N(C)C)cc3)c2C)cc1,3,/,5,95*,5,7
Oc1ccc(C=Nc2ccc(N3CCOCC3)cc2)c(O)c1,/,/,3,99*,-26,32
Cc1ccc2nc(SCC(=O)c3ccc(Cl)s3)[nH]c2c1,2,-2,1,-5,0,/
Cc1nc2c(nc1C)C(=O)c1ccccc1C2=O,36*,-4,48,/,/,11
CCOc1ccc(CC(=O)N2CCN=C2SC)cc1,0,0,-4,-4,/,13
CCC(C)n1c(-c2cccc(S(=O)(=O)N3CCOCC3)c2)n[nH]c1=S (stereo not given),1,0,-1,/,6,23
Cc1cccc(COc2ccccc2C(=O)NC2CCC(O)CC2)c1 (stereo not given),10,8.2*,-1,-7,5,10
CN(C)c1ccc(NC(=O)CCN2C(=O)c3cccc([N+](=O)[O-])c3C2=O)cc1,3,-2,4,100*,2,4
COc1ccc(OC)c(C(=O)N2CCCC(Nc3ccc(F)cc3)C2)c1 (stereo not given),0,0,-1,94*,-5,1
NS(=O)(=O)c1cccc(NC(=O)CSc2nn(-c3ccccc3)c(=S)s2)c1,/,/,5,-5,0,27
